MPTP inh = inhibitors of mitochondrial permeability transition pore | isolated mouse mitochondria, Ca2+ swelling absorbance, 30 min | inhibition, % at 10 µM | 1.4% of 360,000 active | AID 602449;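 active = inhibition of 50% or more, scaled per plate between neutral and stimulator controls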;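 note: 0% = DMSO wells given calcium and 100% = 1 mM EGTA wells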
Myeloid diff MLP = promotes myeloid progenitor differentiation. 1% of 360,000 active. AID 624256. calls only at 10 µM. ER-HoxA9 myeloid progenitors, lysozyme-GFP differentiation, flow cytometry;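 active = normalized GFP-positive differentiation at or above the plate's own cutoff, the solvent-only control mean plus 3 SD; inconclusive = no clear call, values can overlap the other calls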;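 note: cells exposed to compound for four days before flow analysis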
GRIN3A LBD mod = modulates the human NR3A ligand-binding domain; NR3A LBD differential scanning fluorimetry, Tm shift; 0% = protein alone, 100% = glycine-bound protein; Tm shift relative to glycine control, % at 25 µM; 2.5% of 340,000 active;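 active = melting temperature shift of at least 10% of the positive control shift, at one fixed dose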
FAS-TE inh = inhibitors of human fatty acid synthase thioesterase domain. P49327. recombinant FAS-TE, OMFH fluorogenic substrate, fluorescence endpoint. inhibition, % at 15 µM. 0.67% of 360,000 active;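 active = compounds whose normalised, plate-corrected inhibition of enzyme fluorescence in the single-dose primary screen is 50% or more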;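 note: 0% = DMSO with enzyme and 100% = substrate without enzyme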
rCAG RNA binder = molecules binding r(CAG) RNA repeats; AID 651821; r(CAG) RNA repeat, TO-PRO-1 dye displacement fluorescence; inhibition, % at 3 µM; 1.3% of 370,000 active;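 active = inhibition above the plate cutoff, the mean of all test compounds on that plate plus 3 SD, cut at about 35% in these data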;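 note: 0% = DMSO alone and 100% = 100 µM mitoxantrone as full dye displacement; higher means more dye released from RNA so lower well fluorescence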
MPTP counter = membrane potential counter-screen of mitochondrial pore inhibitors; shares compounds with MPTP inh; isolated mitochondria, Rhodamine 123 fluorescence; inhibition, % at 10 µM; 78% of 5,000 active; AID 624504; in the data active = inhibition above about 22%;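 note: 0% = DMSO vehicle and 100% = positive control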
MPTP abs DR = MPTP inhibition, dose response swelling confirmation. shares compounds with MPTP inh. 58% of 780 active. isolated mitochondria swelling, absorbance. IC50, µM; in the data active = IC50 below about 20 µM
MPTP cs DR = MPTP inhibitor counter-screen activity, dose response; IC50, µM; isolated mitochondria counterscreen, fluorescence read-out; shares compounds with MPTP inh; 49% of 780 active; in the data active = IC50 below about 80 µM
* = called active by the depositor; i = inactive; ? = inconclusive; nt = no result shown; + = active, no number; ! = not confirmed by another sample. The list is not random: actives were taken first. Their share in the collection is about 5.7%.

SMILES	MPTP inh	Myeloid diff MLP	GRIN3A LBD mod	FAS-TE inh	rCAG RNA binder	MPTP counter	others
Cc1ccc(NC(=O)CN2CC(C)SC2=NC2CCCCC2)cc1 (stereo not drawn)	52*!	i	-1	-5	-1	-12	MPTP abs DR=13*;MPTP cs DR=>80
CCOC(=O)COc1ccc(S(=O)(=O)NCc2ccco2)cc1	-2	i	4	-10	1	nt
CCCC(=O)OCCNc1cc(SCc2ccco2)c2nonc2c1[N+](=O)[O-]	0	i	-1	25	19	nt
Cc1ccc(O)c(-c2cc(-c3ccccc3[N+](=O)[O-])[nH]n2)c1	5	i	-6	12	15	nt
COc1ccc(CSCCNC(=S)Nc2ccccc2)cc1Cl	78*	i	5	34	0	90*
O=C(CCN1C(=O)/C(=C/c2cccc(Br)c2)SC1=S)Nc1cccnc1	52*	i	0	-4	4	9	MPTP abs DR=>100;MPTP cs DR=20*
COc1ccc(CN2C(=O)CS/C2=N/N=C/c2cccs2)cc1	82*	i	1	34	-5	62*
COc1cc(CNCc2ccc(SC)cc2)cc(OC)c1	56*	i	1	-2	-3	16	MPTP abs DR=11*;MPTP cs DR=18*
CCC(C)[C@H](N)c1cn([C@@H](Cc2cc3ccccc3[nH]2)C(=O)N2CCNCC2)nn1 (stereo partly drawn)	1	i	3	-10	10	nt
Cc1ncoc1C(=O)NC1CCCc2c1cnn2-c1cc(F)cc(F)c1 (stereo not drawn)	3	i	nt	-8	-1	nt
CCn1c(=O)n(CC(=O)N2CCC(C)CC2)c(=O)c2ccccc21	nt	nt	nt	nt	0	nt
O=C(CC1S/C(=N/N=C/c2ccco2)NC1=O)Nc1cccc(Cl)c1Cl (stereo not drawn)	2	i	-2	3	30	nt
CCc1ccc(-n2c(SCC(=O)Nc3ccc(C(=O)O)cc3)nnc2-c2ccncc2)cc1	nt	nt	-1	nt	4	nt
CC(C)c1[nH]nc2c1C(c1ccc3c(c1)OCO3)NC2=O (stereo not drawn)	nt	nt	nt	nt	4	nt
C=CCNC(=S)Nc1ccc2cn[nH]c2c1	0	i	1	-6	0	nt
CCC1=NN2C(=N)/C(=C\c3ccc(OCCOc4ccccc4OC)cc3)C(=O)N=C2S1	-4	i	-9	0	8	nt
O=C(Nc1cccc(F)c1)Nc1cccc(Cl)c1	88*	i	42*	15	4	80*
CCc1cc2c3c(c1)C(C)CC(C)(C)N3C(=O)/C2=C1\SC(=O)NC1=O (stereo not drawn)	55*	i	1	24	8	47*
Cc1cc(NS(=O)(=O)c2ccc(NC(=O)Cc3ccc(Cl)c(F)c3)cc2)no1	nt	nt	nt	nt	22	nt
Cc1cc(O)c2c(c1O)C(=O)[C@]13C(=C2O)C(=O)[C@@H]2[C@@H](O)[C@H]1[C@@H]1[C@H](O)[C@H]3C(=O)C3=C(O)c4c(O)cc(C)c(O)c4C(=O)[C@]312	104*	+	-3	10	nt	-34
COC(=O)[C@]1(CNC(=O)C(C)(C)C)CC(=O)N(Cc2ccc(Cl)cc2)[C@@H]1c1ccc(OC)cc1	nt	nt	nt	nt	-2	nt
O=C(Nc1ccccc1)Nc1ccc(Br)cc1F	53*	i	12*	0	3	84*
CN(C)CCCN1c2ccccc2Sc2ccc(Cl)cc21	91*	i	2	0	7	-17	MPTP abs DR=5*;MPTP cs DR=>80
CCOC(=O)C1=C(C(=O)OCC)C2N(Cc3ccccc3)c3ccccc3[C@@]23C[C@@H](C(=O)OC)N(S(=O)(=O)c2ccc(C(F)(F)F)cc2)C3=N1 (stereo partly drawn)	nt	nt	nt	nt	8	nt
Cc1ccc(C)c(S(=O)(=O)N2CCN(C(=O)c3sccc3C)CC2)c1	0	nt	-3	2	-8	nt
SMILES	MPTP inh	Myeloid diff MLP	GRIN3A LBD mod	FAS-TE inh	rCAG RNA binder	MPTP counter	others
O=C(Nc1cccc([N+](=O)[O-])c1)OCc1ccc2c(c1)OCO2	nt	nt	nt	nt	5	nt
CCCN1CCN(CCCNC(=O)c2ccc3c(=O)n(CCc4ccccc4)c(=O)[nH]c3c2)CC1	70*	i	-2	-2	-6	0	MPTP abs DR=i;MPTP cs DR=>80
Nc1ccc2nc(N)sc2c1	-1	i	2	-10	2	nt
CC1(C(=O)NS(=O)(=O)c2ccc3c(c2)CCO3)CCN1C(=O)CCC1CCCC1 (stereo not drawn)	0	i	nt	-7	8	nt
CCCNC(=O)c1cc(S(=O)(=O)N2CCc3ccccc32)cn1C	71*	i	2	-2	2	44*
O=C(Nc1nc(-c2cccs2)cs1)c1ccc(S(=O)(=O)N2CCCCC2)cc1	0	i	-3	20	11	nt
Cc1nc2ccc(S(=O)(=O)Nc3cccc(-c4nc5cccnc5s4)c3)cc2s1	1	i	-12	13	23	nt
COc1ccc(-c2nnc(SCC(=O)NN=C(C)c3cccc4ccccc34)n2-c2ccccc2)cc1	nt	nt	nt	nt	5	nt
CC(NC(=O)Nc1nnc(C(F)(F)F)s1)(C(F)(F)F)C(F)(F)F	94*	i	2	-6	6	110*
NC(CO)(CO)COCc1ccccc1	2	i	1	-2	-3	nt
O=C(NC(=S)Nc1nc(-c2cccc([N+](=O)[O-])c2)cs1)c1cc(Cl)ccc1Cl	57*	i	11*	21	4	13	MPTP abs DR=19*;MPTP cs DR=<2.5*
COCCNc1nc2nonc2nc1NC(C)c1ccccc1Cl (stereo not drawn)	75*	i	-7	12	4	96*
COc1cc(OC)c(NS(=O)(=O)c2cc(Br)cnc2N)cc1Cl	-2	i	0	18	17	nt
CC1(C)CC(=O)C2=C(C1)NC1=C(C(=O)c3ccccc31)C2c1ccc(Cl)cc1 (stereo not drawn)	98*	i	-2	13	6	52*
O=C(Nc1ccc(Cl)cc1)Nc1ccc(S(=O)(=O)Nc2ncccn2)cc1	-1	i	5	-2	13	nt
CC(C)Cn1c(/C=N/Nc2nc3ccccc3[nH]2)nc2ccccc21	100*	+	-8	-9	6	74*
C#CCOCCOCCOCCNc1nc(N2CCN(C(=O)CCCCCCCCCCNC(=O)Cn3cc(CCCCCN)nn3)CC2)nc(N2CCN(C(=O)CCCCCCCCCCNC(=O)[C@H]([C@@H](C)CC)n3cc(CCCCCN)nn3)CC2)n1	163*	i	28*	-32	nt	101*
COc1cccc2cc(C(=O)NCCc3ccccc3)c(=O)oc12	1	i	-2	27	-2	nt
COC(=O)Cn1cnc2c(NC(=O)c3ccccc3)ncnc21	nt	nt	nt	nt	1	nt
O=S(=O)(c1ccc(Cl)cc1)N1CCN(c2ncnc3sccc23)CC1	70*	i	-2	34	5	94*
CCn1c(COc2cccc(C)c2C)nnc1SCC(=O)N1CCN(c2ccc(OC)cc2)CC1	60*	i	1	3	5	43*
OCCN1CCN(CCCN2c3ccccc3Sc3ccc(Cl)cc32)CC1	53*	i	-6	-2	1	-22
